± gives the standard deviation of the averaged measurements. Targets with the largest changes are over-represented here; the source holds about 5,400 in all.
Compound: Nc1nc2c(ncn2[C@@H]2O[C@H](COP(=O)(O)OP(=O)(O)OP(=O)(O)O)[C@@H](O)[C@H]2O)c(=O)[nH]1 [guanosine triphosphate]
Test: NP40-soluble protein abundance relative to vehicle (solubility fold change) (ratio); higher = more soluble protein in presence of GTP
Conditions: concentration: 0.1mM
Outline: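 Eight concentrations, 0.1 to 10 mM, were tested on Jurkat crude lysate for 10 min at room temperature and then 3 min at 37 °C, in three independent experiments. The lysate was solubilised with 0.8% NP40 and benzonase, ultracentrifuged, and the supernatant TMT-labelled for LC-MS/MS. Each value is the fold change against the detergent-processed vehicle in its own replicate, from vsn-normalised intensities.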

UniProt Q9Y5J1, sequence (Q9Y5J1 whole entry): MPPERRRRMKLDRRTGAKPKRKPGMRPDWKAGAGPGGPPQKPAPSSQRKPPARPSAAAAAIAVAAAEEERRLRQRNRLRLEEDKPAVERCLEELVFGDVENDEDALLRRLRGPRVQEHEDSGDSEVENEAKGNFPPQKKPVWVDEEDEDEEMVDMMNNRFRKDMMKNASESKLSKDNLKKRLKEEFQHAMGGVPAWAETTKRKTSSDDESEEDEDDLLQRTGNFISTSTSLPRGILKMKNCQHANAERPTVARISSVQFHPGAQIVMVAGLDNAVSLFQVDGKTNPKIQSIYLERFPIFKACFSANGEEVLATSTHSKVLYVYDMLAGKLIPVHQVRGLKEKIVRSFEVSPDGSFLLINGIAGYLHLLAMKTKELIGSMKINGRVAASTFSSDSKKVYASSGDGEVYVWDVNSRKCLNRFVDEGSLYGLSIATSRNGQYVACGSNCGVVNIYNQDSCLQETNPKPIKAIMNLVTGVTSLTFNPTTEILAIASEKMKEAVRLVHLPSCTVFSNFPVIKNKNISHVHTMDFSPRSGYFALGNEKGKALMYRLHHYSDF
UniProt Q96T23, sequence (Q96T23 whole entry): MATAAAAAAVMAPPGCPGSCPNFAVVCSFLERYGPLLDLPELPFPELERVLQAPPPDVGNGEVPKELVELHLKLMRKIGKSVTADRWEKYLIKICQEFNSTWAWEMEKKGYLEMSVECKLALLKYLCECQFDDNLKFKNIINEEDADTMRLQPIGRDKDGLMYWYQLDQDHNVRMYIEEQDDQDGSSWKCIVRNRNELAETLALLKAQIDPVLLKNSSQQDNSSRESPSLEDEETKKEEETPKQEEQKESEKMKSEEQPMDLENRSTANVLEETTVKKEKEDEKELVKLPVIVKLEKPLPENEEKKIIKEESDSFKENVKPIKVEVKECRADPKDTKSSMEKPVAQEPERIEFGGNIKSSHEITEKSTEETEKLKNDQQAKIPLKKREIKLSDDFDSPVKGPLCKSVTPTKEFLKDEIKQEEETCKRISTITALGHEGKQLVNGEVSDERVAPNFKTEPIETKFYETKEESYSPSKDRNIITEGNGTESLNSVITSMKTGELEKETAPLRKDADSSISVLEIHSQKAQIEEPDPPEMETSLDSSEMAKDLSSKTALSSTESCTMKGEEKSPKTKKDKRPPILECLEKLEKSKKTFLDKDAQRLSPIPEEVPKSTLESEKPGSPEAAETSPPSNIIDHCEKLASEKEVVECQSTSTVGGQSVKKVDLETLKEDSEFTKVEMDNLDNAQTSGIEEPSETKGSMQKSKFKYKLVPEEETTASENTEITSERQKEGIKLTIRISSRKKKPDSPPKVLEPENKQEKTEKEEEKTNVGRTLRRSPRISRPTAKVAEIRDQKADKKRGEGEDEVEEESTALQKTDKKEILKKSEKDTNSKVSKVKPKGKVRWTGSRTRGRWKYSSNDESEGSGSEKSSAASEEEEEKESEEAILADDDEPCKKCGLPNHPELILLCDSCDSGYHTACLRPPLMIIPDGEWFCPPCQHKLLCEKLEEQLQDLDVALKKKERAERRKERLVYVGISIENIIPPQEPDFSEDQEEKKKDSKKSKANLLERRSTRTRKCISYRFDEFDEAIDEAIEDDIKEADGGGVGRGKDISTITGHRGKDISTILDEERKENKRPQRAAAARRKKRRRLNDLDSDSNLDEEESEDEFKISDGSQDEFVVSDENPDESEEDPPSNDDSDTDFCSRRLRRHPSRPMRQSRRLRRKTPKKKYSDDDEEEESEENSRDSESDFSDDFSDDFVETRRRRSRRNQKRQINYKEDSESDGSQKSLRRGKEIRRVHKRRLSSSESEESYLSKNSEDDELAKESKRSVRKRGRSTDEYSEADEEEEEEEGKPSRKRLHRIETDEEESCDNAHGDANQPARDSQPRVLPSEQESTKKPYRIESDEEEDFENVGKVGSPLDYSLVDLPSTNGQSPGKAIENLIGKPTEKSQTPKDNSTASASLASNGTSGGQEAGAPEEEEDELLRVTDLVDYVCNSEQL
UniProt Q9UKV8, sequence (Q9UKV8 whole entry): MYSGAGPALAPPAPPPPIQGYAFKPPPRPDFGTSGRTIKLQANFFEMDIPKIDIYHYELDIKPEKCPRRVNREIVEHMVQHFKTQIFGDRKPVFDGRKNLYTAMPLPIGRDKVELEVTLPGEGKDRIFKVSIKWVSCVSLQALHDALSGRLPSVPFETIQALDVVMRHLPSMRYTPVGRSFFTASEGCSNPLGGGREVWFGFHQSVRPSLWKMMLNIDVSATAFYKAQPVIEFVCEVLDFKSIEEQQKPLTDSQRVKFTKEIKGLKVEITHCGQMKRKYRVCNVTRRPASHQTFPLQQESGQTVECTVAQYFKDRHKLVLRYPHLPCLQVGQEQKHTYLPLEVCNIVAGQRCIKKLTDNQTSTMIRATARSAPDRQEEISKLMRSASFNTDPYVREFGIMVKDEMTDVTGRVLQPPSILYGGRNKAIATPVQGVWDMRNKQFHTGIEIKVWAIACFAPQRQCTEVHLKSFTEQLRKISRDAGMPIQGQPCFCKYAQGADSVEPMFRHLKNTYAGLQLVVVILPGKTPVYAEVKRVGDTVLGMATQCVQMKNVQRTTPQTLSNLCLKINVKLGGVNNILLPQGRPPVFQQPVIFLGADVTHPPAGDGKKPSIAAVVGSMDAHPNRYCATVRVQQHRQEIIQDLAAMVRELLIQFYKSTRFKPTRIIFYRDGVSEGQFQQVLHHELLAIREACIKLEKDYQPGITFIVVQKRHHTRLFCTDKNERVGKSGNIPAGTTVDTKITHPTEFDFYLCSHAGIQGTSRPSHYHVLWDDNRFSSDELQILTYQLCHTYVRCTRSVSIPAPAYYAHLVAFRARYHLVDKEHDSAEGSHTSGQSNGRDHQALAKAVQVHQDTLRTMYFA
UniProt Q96HS1, sequence (Q96HS1 whole entry): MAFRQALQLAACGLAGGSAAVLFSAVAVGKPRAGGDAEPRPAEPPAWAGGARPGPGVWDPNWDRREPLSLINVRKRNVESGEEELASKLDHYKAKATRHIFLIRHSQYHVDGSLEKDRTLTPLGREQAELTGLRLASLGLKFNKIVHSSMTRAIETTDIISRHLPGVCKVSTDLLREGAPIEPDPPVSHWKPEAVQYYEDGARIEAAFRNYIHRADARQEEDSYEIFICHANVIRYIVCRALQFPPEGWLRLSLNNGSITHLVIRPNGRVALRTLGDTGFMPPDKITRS
UniProt Q96EM0, sequence (Q96EM0 whole entry): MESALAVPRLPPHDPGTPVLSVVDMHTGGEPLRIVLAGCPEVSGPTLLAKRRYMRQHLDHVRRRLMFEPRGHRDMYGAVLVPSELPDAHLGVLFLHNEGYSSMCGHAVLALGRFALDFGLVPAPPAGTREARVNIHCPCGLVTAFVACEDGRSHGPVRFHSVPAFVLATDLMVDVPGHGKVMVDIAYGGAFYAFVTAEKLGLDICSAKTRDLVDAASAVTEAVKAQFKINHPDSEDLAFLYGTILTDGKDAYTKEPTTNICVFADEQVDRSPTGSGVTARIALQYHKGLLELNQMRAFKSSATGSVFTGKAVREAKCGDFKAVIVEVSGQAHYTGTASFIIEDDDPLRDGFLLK
UniProt Q9NPF5, sequence (Q9NPF5 whole entry): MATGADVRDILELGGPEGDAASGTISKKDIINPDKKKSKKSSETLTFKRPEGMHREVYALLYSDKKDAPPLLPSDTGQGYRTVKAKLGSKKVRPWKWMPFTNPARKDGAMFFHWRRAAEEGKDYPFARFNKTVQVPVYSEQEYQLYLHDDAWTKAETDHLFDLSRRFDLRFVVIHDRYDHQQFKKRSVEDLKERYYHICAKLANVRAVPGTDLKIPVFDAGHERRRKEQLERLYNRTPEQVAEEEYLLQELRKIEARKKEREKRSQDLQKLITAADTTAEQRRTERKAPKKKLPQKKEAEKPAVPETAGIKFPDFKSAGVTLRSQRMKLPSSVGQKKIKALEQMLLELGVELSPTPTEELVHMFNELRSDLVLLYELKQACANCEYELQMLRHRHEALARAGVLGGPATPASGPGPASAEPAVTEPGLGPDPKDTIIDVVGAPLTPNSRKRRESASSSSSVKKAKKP
UniProt Q9UL25, sequence (Q9UL25 whole entry): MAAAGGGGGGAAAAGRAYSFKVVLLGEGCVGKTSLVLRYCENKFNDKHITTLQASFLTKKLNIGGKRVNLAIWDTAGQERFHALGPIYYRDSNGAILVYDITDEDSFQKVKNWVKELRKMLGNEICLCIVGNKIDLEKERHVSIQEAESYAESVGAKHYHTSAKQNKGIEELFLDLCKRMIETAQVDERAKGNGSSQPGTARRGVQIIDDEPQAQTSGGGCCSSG
UniProt Q9UKA9, sequence (Q9UKA9 whole entry): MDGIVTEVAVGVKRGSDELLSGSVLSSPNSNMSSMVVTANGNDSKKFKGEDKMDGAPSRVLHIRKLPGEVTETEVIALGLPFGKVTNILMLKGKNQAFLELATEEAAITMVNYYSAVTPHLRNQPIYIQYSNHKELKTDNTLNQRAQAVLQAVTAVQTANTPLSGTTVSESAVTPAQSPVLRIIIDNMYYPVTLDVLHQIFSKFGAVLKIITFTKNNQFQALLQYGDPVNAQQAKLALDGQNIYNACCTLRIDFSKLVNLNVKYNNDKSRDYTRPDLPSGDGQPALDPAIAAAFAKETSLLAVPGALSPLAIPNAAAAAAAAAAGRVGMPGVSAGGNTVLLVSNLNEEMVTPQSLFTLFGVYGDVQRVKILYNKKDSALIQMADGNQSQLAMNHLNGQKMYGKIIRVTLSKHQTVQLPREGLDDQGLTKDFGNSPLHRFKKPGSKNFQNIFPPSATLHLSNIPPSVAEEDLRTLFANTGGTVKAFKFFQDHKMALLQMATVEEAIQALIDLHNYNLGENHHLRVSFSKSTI
UniProt Q9NX40, sequence (Q9NX40 whole entry): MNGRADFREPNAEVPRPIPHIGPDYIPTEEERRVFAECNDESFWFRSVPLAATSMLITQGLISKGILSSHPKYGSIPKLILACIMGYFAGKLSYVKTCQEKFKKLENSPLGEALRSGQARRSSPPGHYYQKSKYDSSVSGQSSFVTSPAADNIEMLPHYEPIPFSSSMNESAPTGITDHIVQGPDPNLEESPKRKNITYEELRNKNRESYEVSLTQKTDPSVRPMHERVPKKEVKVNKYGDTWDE

Target	NP40-soluble protein abundance
UTP18 (UniProt Q9Y5J1)	1.06 ± 0.091
DDX18 (UniProt Q9NVP1)	1.084 ± 0.0038
STUB1 (UniProt Q9UNE7)	0.948 ± 0.056
NCAPG (UniProt Q9BPX3)	0.992 ± 0.015
UniProt Q96EM0	0.976 ± 0.19
XRN2 (UniProt Q9H0D6)	0.993 ± 0.025
HIRIP3 (UniProt Q9BW71)	0.932 ± 0.071
X5CMH5 (UniProt Q03519)	1.09 ± 0.036
PGAM5 (UniProt Q96HS1)	1.03 ± 0.034
FN3KRP (UniProt Q9HA64)	0.9717 ± 0.0097
UniProt Q9UJX5|Q9UJX5-3|Q9UJX5-2	1.2 ± 0.19
UniProt Q9Y2A7|Q9Y2A7-2	0.9505 ± 0.0043
UniProt Q96MT7-2	1.09 ± 0.063
UniProt Q969P0|Q969P0-3	1.02 ± 0.066
UniProt Q9UII2	0.946 ± 0.08
NHP2 (UniProt Q9NX24)	0.959 ± 0.056

Target	NP40-soluble protein abundance
DMAP1 (UniProt Q9NPF5)	1.04 ± 0.056
UniProt Q96T23|Q96T23-2	1.02 ± 0.028
WDR3 (UniProt Q9UNX4)	1.12 ± 0.08
UniProt Q9NVI7-2	1.07 ± 0.062
UniProt Q9NW08|Q9NW08-2	1.08 ± 0.03
UniProt Q9NVK5|Q9NVK5-2	0.987 ± 0.072
UniProt Q9BTY7	0.967 ± 0.086
UniProt Q9UKV8	1.08 ± 0.065
UniProt Q9NY12|Q9NY12-2	1.04 ± 0.097
UniProt Q9UKA9|Q9UKA9-4	1.04 ± 0.021
TMOD3 (UniProt Q9NYL9)	0.878 ± 0.033
UniProt Q96L91|Q96L91-2|Q96L91-3|Q96L91-5	1.03 ± 0.021
RAB21 (UniProt Q9UL25)	0.998 ± 0.058
OCIAD1 (UniProt Q9NX40)	0.922 ± 0.025
UniProt Q93052|A0A087WZF1|C9JXK9	0.985 ± 0.047
